# Test results reported in PubChem BioAssay (NCATS).
# Several values for one entry are separate records, joined by “and”; a condition that tells them apart may be missing. Equal values may be shown once. Records with an inconclusive call do not appear. Activity calls are given as the source filed them. Unless noted, calls come from the whole dose curve; as a rule, active = well fitted curve in the direction sought with a large enough effect; inconclusive = small, poorly fitted or top-dose-only effect, or another doubt; inactive = no such curve, though single readings can be large; an effect the other way counts as inactive or inconclusive.
# Tested on: not listed separately
# Test: qHTS assay for small molecule agonists of the antioxidant response element (ARE) signaling pathway measured by Nrf2-dependant transcriptional activity (AID 720636; active = well fitted curve in the direction sought with a large enough effect in the repeat runs; an effect the other way counts as inactive or inconclusive; note: % of control where 0% means no effect)
# Details: ARE-luc HepG2, Nrf2 luciferase reporter, 16 h; series mostly up to 92.4 µM; activation: at the top concentration
# Procedure, shortened: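 Quantitative HTS format in HepG2 cells stably expressing an ARE-luciferase reporter; 16 hr compound treatment at 37 C, luciferase signal detected with ONE-Glo.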
Compound,activation,outcome
CC(C)(Oc1ccc(CCNC(=O)c2ccc(Cl)cc2)cc1)C(=O)O,1.03% (inactive),–
COC(=O)[C@H]1[C@H]2C[C@@H]3c4[nH]c5cc(OC)ccc5c4CCN3C[C@H]2C[C@@H](OC(=O)c2cc(OC)c(OC)c(OC)c2)[C@@H]1OC,–,inactive
Nc1nc(N)c2nc(-c3ccccc3)c(N)nc2n1,1.17% (inactive),–
O=C(O)CCCCCCCC(=O)O,-0.537% (inactive),–

# Tested on: not listed separately
# Test: qHTS assay for small molecule agonists of the antioxidant response element (ARE) signaling pathway measured by Nrf2-dependant transcriptional activity - cell viability counter screen (AID 720653; active = well fitted curve in the direction sought with a large enough effect in the repeat runs; an effect the other way counts as inactive or inconclusive; note: potency is the fitted concentration of half-maximal effect; for max response: % is set by controls: 0 for no effect and ±100 for the full control effect)
# Details: ARE-bla HepG2 viability, CellTiter-Glo ATP luminescence, 16 h; max response: hits give low values
# Procedure, shortened: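 ARE-bla HepG2 cells (2,000/well) rested 5 hrs at 37C/5% CO2, then exposed to compounds in DMSO for 16 hrs. Viability was read in the same wells as intracellular ATP by luminescence, 30 min at room temperature after reagent addition.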
Compound,max response,Potency
CC(C)(Oc1ccc(CCNC(=O)c2ccc(Cl)cc2)cc1)C(=O)O,-11.9% (inactive),–
COC(=O)[C@H]1[C@H]2C[C@@H]3c4[nH]c5cc(OC)ccc5c4CCN3C[C@H]2C[C@@H](OC(=O)c2cc(OC)c(OC)c(OC)c2)[C@@H]1OC,-16.7% (inactive) and -9.72% (inactive),–
Nc1nc(N)c2nc(-c3ccccc3)c(N)nc2n1,–,25.1 µM (active)
O=C(O)CCCCCCCC(=O)O,-8.37% (inactive),–

# Biological target: T1, Hexokinase-4 (Homo sapiens) + Glucokinase regulatory protein (Homo sapiens) (UniProt P35557+Q14397)
# T1 sequence (P35557 whole entry, looked up): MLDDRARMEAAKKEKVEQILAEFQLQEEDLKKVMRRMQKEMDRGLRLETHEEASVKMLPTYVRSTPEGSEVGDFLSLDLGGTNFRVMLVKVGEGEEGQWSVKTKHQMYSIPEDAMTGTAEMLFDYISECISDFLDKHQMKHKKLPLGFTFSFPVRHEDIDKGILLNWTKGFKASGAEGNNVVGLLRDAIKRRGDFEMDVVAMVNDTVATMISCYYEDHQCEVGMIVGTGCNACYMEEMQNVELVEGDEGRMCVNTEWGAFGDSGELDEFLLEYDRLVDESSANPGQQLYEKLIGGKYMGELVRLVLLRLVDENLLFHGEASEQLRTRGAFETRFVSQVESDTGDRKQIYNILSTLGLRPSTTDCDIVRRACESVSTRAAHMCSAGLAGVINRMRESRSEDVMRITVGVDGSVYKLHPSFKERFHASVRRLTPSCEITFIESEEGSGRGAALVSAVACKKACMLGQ
# T1 sequence (Q14397 whole entry, looked up): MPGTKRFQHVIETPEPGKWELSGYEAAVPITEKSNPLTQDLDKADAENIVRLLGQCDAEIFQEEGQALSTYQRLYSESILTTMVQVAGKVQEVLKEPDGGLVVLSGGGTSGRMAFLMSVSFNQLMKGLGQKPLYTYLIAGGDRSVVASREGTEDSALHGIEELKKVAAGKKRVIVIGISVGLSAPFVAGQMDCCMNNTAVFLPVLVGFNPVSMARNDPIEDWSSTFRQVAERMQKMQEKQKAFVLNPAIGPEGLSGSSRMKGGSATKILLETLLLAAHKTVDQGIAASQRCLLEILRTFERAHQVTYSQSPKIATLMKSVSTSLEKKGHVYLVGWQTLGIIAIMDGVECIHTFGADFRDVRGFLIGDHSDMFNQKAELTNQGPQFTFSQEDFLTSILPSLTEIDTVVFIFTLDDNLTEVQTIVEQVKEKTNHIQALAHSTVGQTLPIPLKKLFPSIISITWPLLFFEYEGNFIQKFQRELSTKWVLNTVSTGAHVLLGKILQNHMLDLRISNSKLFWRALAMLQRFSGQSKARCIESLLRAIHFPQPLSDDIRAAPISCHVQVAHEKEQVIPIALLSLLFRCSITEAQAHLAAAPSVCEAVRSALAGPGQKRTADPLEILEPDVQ
# Test: qHTS assay for inhibitors of recombinant human GCK-GKRP interaction: Diaphorase-coupled assay (AID 743205)
# Details: G6PDH/diaphorase resorufin fluorescence; series mostly up to 57.5 µM; activity change, positive = activation: at the top concentration
# Procedure, shortened: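 Signal derives from resorufin generated by diaphorase, linked to GCK turnover of glucose (5 mM) and ATP (0.4 mM). Enzyme complex was added after a 20-minute compound preincubation and monitored for 30 minutes.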
row,Compound,"activity change, positive = activation"
1,CC(C)NCC(O)c1cc(O)cc(O)c1 (stereo not given),-12.5% (inactive)
2,COC(=O)[C@@H](N)Cc1ccc(O)c(O)c1,-33.5% (inactive)
3,NC1=NCC2c3ccccc3Cc3ccccc3N12 (stereo not given),0.931% (inactive)
4,CC[N+](C)(C)c1cccc(O)c1,-6.33% (inactive)
5,COc1cc(C(=O)OCCCN2CCCN(CCCOC(=O)c3cc(OC)c(OC)c(OC)c3)CC2)cc(OC)c1OC,0.576% (inactive)
6,O=C1NCN(c2ccccc2)C12CCN(CCCC(c1ccc(F)cc1)c1ccc(F)cc1)CC2,-0.543% (inactive)
7,CC(C)(Oc1ccc(CCNC(=O)c2ccc(Cl)cc2)cc1)C(=O)O,-5.11% (inactive)
8,C[C@]12CCC(=O)C=C1CC[C@@H]1[C@@H]2CC[C@@]2(C)[C@H]1CC[C@]2(O)C(=O)CO,-3.96% (inactive)
9,Brc1c(NC2=NCCN2)ccc2nccnc12,-29.4% (inactive)
10,Cc1nnc(SCC2=C(C(=O)O)N3C(=O)[C@@H](NC(=O)Cn4cnnn4)[C@H]3SC2)s1,-2.36% (inactive)
11,Cc1cccc(C)c1NC(=O)C(C)N (stereo not given),0.932% (inactive)
12,CN(C)C(=O)Oc1ccc[n+](C)c1,0.229% (inactive)
13,CCCN1C[C@H](CSC)C[C@@H]2c3cccc4[nH]cc(c34)C[C@H]21,-17.5% (inactive)
14,O=C1CC2(CCCC2)CC(=O)N1CCCCN1CCN(c2ncccn2)CC1,-3% (inactive)
15,CCn1cc(C(=O)O)c(=O)c2cc3c(cc21)OCO3,-0.183% (inactive)
16,NC(Cc1ccc(Cl)cc1)C(=O)O (stereo not given),1.21% (inactive)
17,COc1ccc2c(c1OC)C(=O)O[C@@H]2[C@H]1c2c(cc3c(c2OC)OCO3)CCN1C,-6.95% (inactive)
18,NC(=O)c1ncn([C@@H]2O[C@H](CO)[C@@H](O)[C@H]2O)c1O,0.448% (inactive)

row,Compound,"activity change, positive = activation"
1,COC(=O)[C@H]1[C@H]2C[C@@H]3c4[nH]c5cc(OC)ccc5c4CCN3C[C@H]2C[C@@H](OC(=O)c2cc(OC)c(OC)c(OC)c2)[C@@H]1OC,-30.6% (inactive)
2,CN1CCN(CC(=O)N2c3ccccc3C(=O)Nc3cccnc32)CC1,-4.45% (inactive)
3,CCN(CC)CCOCCOC(=O)C1(c2ccccc2)CCCC1,1.52% (inactive)
4,CCCCCN(CCCCC)C(=O)C(CCC(=O)O)NC(=O)c1ccc(Cl)c(Cl)c1 (stereo not given),1.39% (inactive)
5,O=C(CCCN1CCC(O)(c2cccc(C(F)(F)F)c2)CC1)c1ccc(F)cc1,-2.59% (inactive)
6,CN(C)CCOC(=O)COc1ccc(Cl)cc1,0.129% (inactive)
7,CN(C)C(=O)Oc1cccc([N+](C)(C)C)c1,2.07% (inactive)
8,Nc1nc(N)c2nc(-c3ccccc3)c(N)nc2n1,1.71% (inactive)
9,Fc1ccc(C(c2ccc(F)cc2)N2CCN(C/C=C/c3ccccc3)CC2)cc1,-9.08% (inactive)
10,O=C(O)CN(CCOCCOCCN(CC(=O)O)CC(=O)O)CC(=O)O,-2.44% (inactive)
11,CCCC(C(=O)OCCN(CC)CC)(c1ccccc1)c1ccccc1,2.16% (inactive)
12,CC(C)[N+](C)(CCOC(=O)C1c2ccccc2Oc2ccccc21)C(C)C,1.7% (inactive)
13,O=C(O)CCCCCCCC(=O)O,-7.75% (inactive)
14,N[C@@H](COP(=O)(O)O)C(=O)O,-4.82% (inactive)
15,COCCc1ccc(OCC(O)CNC(C)C)cc1 (stereo not given),3.72% (inactive)
16,Cc1cc(C)c(/C=C2\C(=O)Nc3ccccc32)[nH]1,-6.04% (inactive)
17,CC1=NS(=O)(=O)c2cc(Cl)ccc2N1,-4.81% (inactive)
18,CCNC(=O)N1CCN(CCCC(c2ccc(F)cc2)c2ccc(F)cc2)CC1,0.592% (inactive)

# Biological target: T1, Hexokinase-4 (Homo sapiens) + Glucokinase regulatory protein (Homo sapiens)
# Test: qHTS assay for inhibitors of recombinant human GCK-GKRP interaction: ADP-Glo assay (AID 743206);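 note: plate controls were DMSO plus enzyme for no effect and no enzyme for full effect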
# Details: ADP-Glo luminescence, 60 min, 0% = vehicle-only wells with enzyme present; series mostly up to 76.9 µM; activity, positive = activation: at the top concentration
# Procedure, shortened: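 GST-GCK and FLAG-GKRP (15 nM each in the dispensed mix, with 2 uM S6P) react with 0.4 mM ATP and 5 mM glucose (final) in Hepes pH 7.6 for 60 min at room temperature. ADP is measured by ADP-Glo luminescence.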
row,Compound,"activity, positive = activation"
1,CC(C)NCC(O)c1cc(O)cc(O)c1 (stereo not given),5.08% (inactive)
2,COC(=O)[C@@H](N)Cc1ccc(O)c(O)c1,5.86% (inactive)
3,NC1=NCC2c3ccccc3Cc3ccccc3N12 (stereo not given),2.75% (inactive)
4,CC[N+](C)(C)c1cccc(O)c1,2.59% (inactive)
5,COc1cc(C(=O)OCCCN2CCCN(CCCOC(=O)c3cc(OC)c(OC)c(OC)c3)CC2)cc(OC)c1OC,1.28% (inactive)
6,O=C1NCN(c2ccccc2)C12CCN(CCCC(c1ccc(F)cc1)c1ccc(F)cc1)CC2,-2.61% (inactive)
7,CC(C)(Oc1ccc(CCNC(=O)c2ccc(Cl)cc2)cc1)C(=O)O,1.85% (inactive)
8,C[C@]12CCC(=O)C=C1CC[C@@H]1[C@@H]2CC[C@@]2(C)[C@H]1CC[C@]2(O)C(=O)CO,-3.8% (inactive)
9,Brc1c(NC2=NCCN2)ccc2nccnc12,6.12% (inactive)
10,Cc1nnc(SCC2=C(C(=O)O)N3C(=O)[C@@H](NC(=O)Cn4cnnn4)[C@H]3SC2)s1,3.88% (inactive)
11,Cc1cccc(C)c1NC(=O)C(C)N (stereo not given),3.75% (inactive)
12,CN(C)C(=O)Oc1ccc[n+](C)c1,-0.39% (inactive)
13,CCCN1C[C@H](CSC)C[C@@H]2c3cccc4[nH]cc(c34)C[C@H]21,2% (inactive)
14,O=C1CC2(CCCC2)CC(=O)N1CCCCN1CCN(c2ncccn2)CC1,-0.223% (inactive)
15,CCn1cc(C(=O)O)c(=O)c2cc3c(cc21)OCO3,0.0029% (inactive)
16,NC(Cc1ccc(Cl)cc1)C(=O)O (stereo not given),2.87% (inactive)
17,COc1ccc2c(c1OC)C(=O)O[C@@H]2[C@H]1c2c(cc3c(c2OC)OCO3)CCN1C,0.929% (inactive)
18,NC(=O)c1ncn([C@@H]2O[C@H](CO)[C@@H](O)[C@H]2O)c1O,4.06% (inactive)

row,Compound,"activity, positive = activation"
1,COC(=O)[C@H]1[C@H]2C[C@@H]3c4[nH]c5cc(OC)ccc5c4CCN3C[C@H]2C[C@@H](OC(=O)c2cc(OC)c(OC)c(OC)c2)[C@@H]1OC,-3.03% (inactive)
2,CN1CCN(CC(=O)N2c3ccccc3C(=O)Nc3cccnc32)CC1,2.78% (inactive)
3,CCN(CC)CCOCCOC(=O)C1(c2ccccc2)CCCC1,0.96% (inactive)
4,CCCCCN(CCCCC)C(=O)C(CCC(=O)O)NC(=O)c1ccc(Cl)c(Cl)c1 (stereo not given),3.16% (inactive)
5,O=C(CCCN1CCC(O)(c2cccc(C(F)(F)F)c2)CC1)c1ccc(F)cc1,2.76% (inactive)
6,CN(C)CCOC(=O)COc1ccc(Cl)cc1,-2.1% (inactive)
7,CN(C)C(=O)Oc1cccc([N+](C)(C)C)c1,3.85% (inactive)
8,Nc1nc(N)c2nc(-c3ccccc3)c(N)nc2n1,-0.403% (inactive)
9,Fc1ccc(C(c2ccc(F)cc2)N2CCN(C/C=C/c3ccccc3)CC2)cc1,2.01% (inactive)
10,O=C(O)CN(CCOCCOCCN(CC(=O)O)CC(=O)O)CC(=O)O,2.48% (inactive)
11,CCCC(C(=O)OCCN(CC)CC)(c1ccccc1)c1ccccc1,4.94% (inactive)
12,CC(C)[N+](C)(CCOC(=O)C1c2ccccc2Oc2ccccc21)C(C)C,2.49% (inactive)
13,O=C(O)CCCCCCCC(=O)O,3.44% (inactive)
14,N[C@@H](COP(=O)(O)O)C(=O)O,4.3% (inactive)
15,COCCc1ccc(OCC(O)CNC(C)C)cc1 (stereo not given),-0.885% (inactive)
16,Cc1cc(C)c(/C=C2\C(=O)Nc3ccccc32)[nH]1,-2.72% (inactive)
17,CC1=NS(=O)(=O)c2cc(Cl)ccc2N1,-0.904% (inactive)
18,CCNC(=O)N1CCN(CCCC(c2ccc(F)cc2)c2ccc(F)cc2)CC1,1.74% (inactive)
